# Test results: publication PMC4552634, “A New Set of Chemical Starting Points with Plasmodium falciparum Transmission-Blocking Potential for Antimalarial Drug Discovery” (PLoS ONE, 2015)
# Screen size: about 13,000 compounds; about 3,200 (25%) showed an effect of 50% or more. The list shows a part of the results.
# Tested on: P. falciparum stage V gametocytes
# Set-up: BacTiter-Glo ATP luminescence viability of purified stage V gametocytes in 384-well plates, per cent inhibition versus DMSO
# Conditions: 48 h, 5 µM; inhibitor
row,Compound,% Inhibition [%]
1,COc1cc(Cc2cnc(N)nc2N)cc(OCCCC(=O)O)c1OC [TCMDC-137359],3.526
2,Cc1cc2nc(-c3ccc(/C=C/C(=O)NCCc4ccccc4)cc3)[nH]c2cc1C [TCMDC-140438],-13.04
3,Cc1ccccc1C1CCN(C2CCC(NC(=O)c3ccc(-c4ccccc4F)o3)CC2)CC1 (centres unmarked) [TCMDC-134110],121.1
4,CC(C)NCc1ccc(-c2ccc(NC(=O)c3cccc(C#N)c3)cc2)cc1 [TCMDC-132595],51.63
5,Cc1onc(-c2ccccc2Cl)c1C(=O)Nc1cc(Cl)c(Cl)cc1Cl [TCMDC-123514],9.365
6,Oc1ccc2ccccc2c1C=NNc1nc(Nc2ccccc2)nc(N2CCOCC2)n1 [TCMDC-123839],-12.77
7,O=C(N[C@@H](Cc1ccccc1)C(=O)NC1CCCCCC1)c1ccc(O)c(-c2ccc(Cl)c(Cl)c2)c1 [TCMDC-140845],40.83
8,O=C(Nc1ccccc1)c1cccc(Nc2nccc(Nc3ccc(Oc4ccccc4)cc3)n2)c1 [TCMDC-138561],74.26
9,CCc1cc(C(=O)c2cccc(C)c2)c(NC(=O)CN2CCN(C(=O)c3ccco3)CC2)s1 [TCMDC-123646],4.148
10,CCN(CC)CCN(Cc1ccc(-c2ccc(C(F)(F)F)cc2)cc1)C(=O)Cn1cc(Cc2cnn(C)c2)c(=O)nc1/C=C/c1cccc(F)c1F [TCMDC-140964],99.53
11,CCCc1cc(Cc2cnc(N)nc2N)ccc1OCCCCCC(=O)OCC [TCMDC-137232],-11.7
12,O=C(CNc1ccc(Cl)c(S(=O)(=O)N2CCCC2)c1)Nc1ccc(Br)cc1F [TCMDC-125102],24.63
13,CCOc1cc(C(=O)N[C@@H](Cc2ccccc2)[C@H](O)CNC(C)(C)c2cccc(OC)c2)cc(N2CCCS2(=O)=O)c1 [TCMDC-134403],22.2
14,Cc1ccc(NC(=O)c2cc(Br)cc(N3CCC(N(C)C)CC3)c2)cc1F [TCMDC-135144],-10.77
15,COc1ccc(O)c(C(=O)NCCc2ccc(OC)c(-c3ccc(C(C)(C)C)cc3)c2)c1 [TCMDC-136183],40.96
16,CCc1nnc2sc(-c3cccc(NC(=O)c4ccc(OC)c(Cl)c4)c3)nn12 [TCMDC-125049],-8.625
17,Oc1ccc(CCNc2nc(NCc3ccccc3-c3ccc(F)cc3)nc(N3CCNCC3)n2)cc1 [TCMDC-133783],11.92
18,CCCc1cc(=O)[nH]c(-n2nc(C)cc2NC(=O)c2cc3ccccc3o2)n1 [TCMDC-124939],13.85
19,CN(C)CCN(C)Cc1ccc(-c2cccc(NC(=O)c3ccc(Cl)cc3)c2)cc1 [TCMDC-132631],0.8563
20,O=C(NCC1CCN(CCN2CCC(c3cn(CCO)c4ccccc34)CC2)CC1)c1ccc(-c2ccc(C(F)(F)F)cc2)cc1 [TCMDC-138856],114.3
21,COc1cc(-c2cc(-c3ccc(S(C)(=O)=O)cc3)cnc2N)ccc1O [TCMDC-133343],105.4
22,NS(=O)(=O)c1cccc(Nc2nccc(-c3cnn4ncccc34)n2)c1 [TCMDC-138919],-22.3
23,Nc1nc(N)c2c(ccc3c2cnn3Cc2cccnc2)n1 [TCMDC-131932],23.15
24,Cc1cc(C)nc(-n2[nH]c(C)c(Cc3ccc(C(C)(C)C)cc3)c2=O)n1 [TCMDC-125382],16.36
25,O=C(/C=C/c1ccc(Cl)c(Cl)c1)N1CCC(CN2C3CCC2CC(c2c[nH]c4ccccc24)C3)CC1 (centres unmarked) [TCMDC-139814],116.4
26,N[C@@H](COc1cccc2c(-c3ccncc3)c(-c3cccc(NC(=O)Nc4ccccc4)c3)nn12)c1ccccc1 [TCMDC-135512],8.625
